The whole screen tested about 300,000 compounds, of which about 2,700 (0.9%) were called active.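 How the source made its calls: active means mean inhibition of at least 30% with at least half of replicates also reaching 30%; inconclusive means no clear call, values can overlap the other calls; inactive means the rest.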 This excerpt belongs to a sample that is enriched for actives.
These molecules were tested against Golgi-associated PDZ and coiled-coil motif-containing protein (Homo sapiens) (UniProt Q9HD26) (assay: untagged CAL PDZ binding inhibitors, primary screen, biochemical, fluorescence polarization, HTS (AID 602252;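 further: 0% = DMSO neutral control and 100% = excess unlabeled competitor peptide PRC23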)). Conditions: purified CAL PDZ, TMR-peptide fluorescence polarization, 1 h; at 24.9 µM; stronger effect = higher value.

| Structure (SMILES) | inhibition |
| --- | --- |
| COc1ccc(S(=O)(=O)N2CCOCC2)cc1NC(=O)c1ccc(OCC(C)C)c(OC)c1 | -4% (inactive) |
| N#CC1(Nc2ccc(-c3ccc(Cl)cc3)cc2)CCCC1 | -1.39% (inactive) |
| CC(C)n1cnc2c(NCc3ccccc3)cc(OCC3CCN(C)CC3)cc21 | 3.01% (inactive) |
| O=C1/C(=C\c2ccc(O)cc2)CCC1CNc1ccc(Cl)cc1 (stereo unspecified) | -2.09% (inactive) |
| C=CC[C@@H](Cc1ccc(F)cc1)C(=O)OC[C@H]1CCCN1C(=O)[C@H](CC=C)CC(=O)N(CCO)Cc1ccccc1 | -2.32% (inactive) |
| O=C(NCCc1ccccc1)c1cccc(NC(=O)c2ccccc2)c1 | -3.44% (inactive) |
| Cc1ccc(S(=O)(=O)N2CCN(C(=O)COC(=O)/C=C/c3cccc(Cl)c3)CC2)c(C)c1 | -0.868% (inactive) |
| Cc1csc(SCC(=O)N(c2ccccc2)C(C)C)n1 | -3.25% (inactive) |
| C=CCn1c(SCc2ccccc2)nc2c1c(=O)[nH]c(=O)n2C | -10.1% (inactive) |
| CN(Cc1nc2ccc(F)cc2[nH]1)Cc1nc(CC2CC2)no1 | -5.2% (inactive) |
| Cn1c(=O)c(C(=O)Nc2ncccn2)c(O)c2ccccc21 | 35% (active) |
| CCOc1ccc(N/C(N)=N/c2nc(C)c(C)c(=O)[nH]2)cc1 | 42% (active) |
| O=C(Cc1cccs1)N/N=C/c1ccc(OCc2ccccc2)cc1 | -1.99% (inactive) |
| COc1cccc(NC(=O)c2ccccc2SC)c1 | 0.222% (inactive) |
| Cc1ccc(C(=O)Nc2ccccc2-c2ccccc2)cc1S(=O)(=O)Nc1ccccc1 | -1.73% (inactive) |
| CCOc1ccc(NC(=O)c2nc(SCC)ncc2Cl)cc1 | -1.2% (inactive) |
| O=C(CCc1ccccc1)Nc1nn[nH]n1 | -4.68% (inactive) |
| O=C(N/N=C/c1ccc(OCc2ccccc2)cc1)c1ccc(O)cc1 | 83.5% (active) |
| Cc1ccccc1NC(=O)CCOc1ccccc1 | -3.86% (inactive) |
| CC(=O)Oc1ccc(OC(C)=O)c2c1C1C=CC2CC1 | 3.2% (inactive) |
| COc1ccccc1NC(=O)Nc1nnc(Cc2ccc(F)cc2)s1 | 54% (active) |
| COCC(=O)N(C)[C@H]1C[C@H]2c3cc(Oc4ccccc4C)ccc3CCN2C(=O)[C@H]1[C@H](C)O | -3.46% (inactive) |
| CC(=O)c1ccc(OCCCC(=O)Nc2ccc(C)c(S(=O)(=O)N3CCOCC3)c2)cc1 | -2.79% (inactive) |
| O=C(N/N=C1\CCSC1)c1cc(Cl)ccc1O | 39.8% (active) |
| O=C(O)CN(Cc1ccco1)S(=O)(=O)c1ccc(F)cc1 | 41.2% (active) |
| C(#CCN1CCOCC1)CCCN1CCOCC1 | -3.29% (inactive) |
